Experiment [1] has as its target Cytochrome P450 1A2 (Homo sapiens) (UniProt P05177). Nature of the experiment: p450-cyp1a2 (AID 410; calls by dose curve; also: potency is read from the fitted curve at half-maximal effect). In outline: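 20nM CYP1A2 with 100uM Luciferin-ME (at Km) in 100mM KPO4; compound preincubated 10 min, NADPH regeneration added, 60 min at room temperature. Luciferin quantified by luminescence after detection reagent; normalized to 57 uM furafylline.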
Experiment [2] has as its target Mitogen-activated protein kinase 10 (Mus musculus) (UniProt Q61831). Nature of the experiment: JNK3 AlphaScreen Assay (AID 530; active = well fitted curve in either direction with a large enough effect, not every such curve was filed as active;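 also: kinase came from lysate of stimulated human HepG2 cells; signal reports phosphorylation of biotinylated GST-cJun 1-79 at Ser73 with 10 µM ATP; series mostly up to about 57 µM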). A digest of the protocol:
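Inhibitors reduce antibody binding to phosphorylated biotin-cJun, lowering AlphaScreen luminescence. Lysates from HepG2 cells pre-activated by IL-1beta plus TNF-alpha supplied JNK3; compounds were titrated.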

In experiment [3] the target is 3',5'-cyclic-AMP phosphodiesterase 4B (Homo sapiens) (UniProt Q07343). Nature of the experiment: qHTS Assay for Inhibitors of PDE-IV (AID 607; active = well fitted activation curve with a large enough effect in the main read-out, with a control signal flat, not every such curve was filed as active). A digest of the protocol: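 HEK293 ACTOne cells with CNG channel (1000/well), endogenous PDE4; membrane potential dye, compounds up to 22.9 uM final. Fluorescence Ex 535/Em 590; RO 20-1724 (100 uM final) as reference.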
(qHTS replaces the single test concentration by a dilution series.)

Experiment [4] concerns the target Cytochrome P450 3A4 (Homo sapiens) (UniProt P08684). Nature of the experiment: qHTS Assay for Activators of Cytochrome P450 3A4 (AID 885). Also: nearly all actives have a fitted effect of over 65% in size. A digest of the protocol:
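Human CYP3A4 (20 nM) with Luciferin-PPXE at 25 uM (its KM) in 200 mM KPO4; 10 min compound preincubation, then NADPH regeneration and 60 min reaction at RT. Luciferin read by luminescence; normalized to 57 uM ketoconazole full inhibition.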

Experiment [5] concerns the target Cytochrome P450 2D6 (Homo sapiens) (UniProt P10635). Nature of the experiment: qHTS Assay for Inhibitors and Substrates of Cytochrome P450 2D6 (AID 891). Also: potency is read from the fitted curve at half-maximal effect; nearly all actives have a fitted effect of over 60% in size. A digest of the protocol:
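Human CYP2D6 (5 nM) with 30 uM Luciferin-ME EGE (at Km) in 100 mM KPO4, compound preincubated 10 min, then NADPH regeneration system for 60 min at room temperature. Luciferin read by luminescence; normalized to 1.43 uM quinidine.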

Experiment [6] concerns the target Cytochrome P450 2C9 (Homo sapiens) (UniProt P11712). Nature of the experiment: qHTS Assay for Inhibitors and Substrates of Cytochrome P450 2C9 (AID 883). Also: potency is read from the fitted curve at half-maximal effect; nearly all actives have a fitted effect of over 60% in size. In outline:
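CYP2C9 deoxyluciferin hydroxylation, 37C, 60 min with NADPH regeneration; 10nM enzyme, 100uM Luciferin-H (KM). Glo detection reagent stopped reaction; luminescence normalized to sulphaphenazole (57uM) full inhibition.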

The target in experiment [7] is Cytochrome P450 3A4 (Homo sapiens) (UniProt P08684). Nature of the experiment: qHTS Assay for Inhibitors and Substrates of Cytochrome P450 3A4 (AID 884). Also: potency is read from the fitted curve at half-maximal effect; nearly all actives have a fitted effect of over 50% in size. A digest of the protocol:
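20 nM human CYP3A4 with 25 uM Luciferin-PPXE (at KM) in 200 mM KPO4, preincubated 10 min with compound; NADPH regeneration started a 60 min RT reaction. Luciferin detected by luminescence, normalized to 57 uM ketoconazole as full inhibition.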

Experiment [8] deals with Cytochrome P450 2C19 (Homo sapiens) (UniProt P33261). Nature of the experiment: qHTS Assay for Inhibitors and Substrates of Cytochrome P450 2C19 (AID 899). Also: potency is read from the fitted curve at half-maximal effect; nearly all actives have a fitted effect of over 60% in size. A digest of the protocol:
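In 50mM KPO4, the reaction held 5nM enzyme and KM-level (10uM) Luciferin-H EGE; it ran 60 min at 37C after NADPH regeneration and a 10 min compound preincubation. Luminescence values were scaled to 57uM ketoconazole as complete inhibition.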

Records with an inconclusive call do not appear. Activity calls are given as the source filed them. Unless noted, calls follow the shape of the dose curve; as a rule, active = well fitted curve in the direction sought with a large enough effect; inconclusive = small, poorly fitted or top-dose-only effect, or another doubt; inactive = no such curve, though single readings can be large; an effect the other way counts as inactive or inconclusive.

Cytochrome P450 2D6 (Homo sapiens), sequence (P10635 whole entry, looked up): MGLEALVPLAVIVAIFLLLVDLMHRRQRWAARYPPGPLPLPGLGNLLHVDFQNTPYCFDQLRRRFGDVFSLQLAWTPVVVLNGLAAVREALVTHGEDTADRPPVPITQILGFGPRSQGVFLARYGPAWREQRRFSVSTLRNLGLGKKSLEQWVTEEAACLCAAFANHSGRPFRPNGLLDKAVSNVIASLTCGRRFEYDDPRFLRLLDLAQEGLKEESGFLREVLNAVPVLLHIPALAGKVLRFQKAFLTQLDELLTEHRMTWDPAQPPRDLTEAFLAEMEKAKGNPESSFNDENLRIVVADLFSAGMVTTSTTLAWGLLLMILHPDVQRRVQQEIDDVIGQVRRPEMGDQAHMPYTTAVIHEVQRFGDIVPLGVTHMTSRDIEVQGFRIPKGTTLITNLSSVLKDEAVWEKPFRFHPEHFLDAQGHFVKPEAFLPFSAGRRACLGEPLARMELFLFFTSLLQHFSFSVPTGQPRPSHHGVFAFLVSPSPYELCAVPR
Cytochrome P450 3A4 (Homo sapiens), sequence (P08684 whole entry, looked up): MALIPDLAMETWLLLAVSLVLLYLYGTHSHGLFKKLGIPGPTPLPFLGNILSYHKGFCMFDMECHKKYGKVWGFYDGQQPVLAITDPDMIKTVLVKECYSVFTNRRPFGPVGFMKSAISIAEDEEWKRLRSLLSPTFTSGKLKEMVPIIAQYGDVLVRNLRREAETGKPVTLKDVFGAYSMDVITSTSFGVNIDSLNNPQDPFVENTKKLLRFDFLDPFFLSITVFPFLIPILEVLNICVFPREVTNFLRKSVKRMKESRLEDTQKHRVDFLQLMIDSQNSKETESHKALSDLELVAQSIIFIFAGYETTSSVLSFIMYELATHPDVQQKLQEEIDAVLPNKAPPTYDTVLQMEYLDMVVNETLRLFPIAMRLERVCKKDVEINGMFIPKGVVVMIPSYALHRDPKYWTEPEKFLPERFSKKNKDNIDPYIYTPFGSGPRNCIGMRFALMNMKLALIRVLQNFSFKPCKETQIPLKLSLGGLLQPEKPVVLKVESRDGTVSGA
3',5'-cyclic-AMP phosphodiesterase 4B (Homo sapiens), sequence (Q07343 whole entry, looked up): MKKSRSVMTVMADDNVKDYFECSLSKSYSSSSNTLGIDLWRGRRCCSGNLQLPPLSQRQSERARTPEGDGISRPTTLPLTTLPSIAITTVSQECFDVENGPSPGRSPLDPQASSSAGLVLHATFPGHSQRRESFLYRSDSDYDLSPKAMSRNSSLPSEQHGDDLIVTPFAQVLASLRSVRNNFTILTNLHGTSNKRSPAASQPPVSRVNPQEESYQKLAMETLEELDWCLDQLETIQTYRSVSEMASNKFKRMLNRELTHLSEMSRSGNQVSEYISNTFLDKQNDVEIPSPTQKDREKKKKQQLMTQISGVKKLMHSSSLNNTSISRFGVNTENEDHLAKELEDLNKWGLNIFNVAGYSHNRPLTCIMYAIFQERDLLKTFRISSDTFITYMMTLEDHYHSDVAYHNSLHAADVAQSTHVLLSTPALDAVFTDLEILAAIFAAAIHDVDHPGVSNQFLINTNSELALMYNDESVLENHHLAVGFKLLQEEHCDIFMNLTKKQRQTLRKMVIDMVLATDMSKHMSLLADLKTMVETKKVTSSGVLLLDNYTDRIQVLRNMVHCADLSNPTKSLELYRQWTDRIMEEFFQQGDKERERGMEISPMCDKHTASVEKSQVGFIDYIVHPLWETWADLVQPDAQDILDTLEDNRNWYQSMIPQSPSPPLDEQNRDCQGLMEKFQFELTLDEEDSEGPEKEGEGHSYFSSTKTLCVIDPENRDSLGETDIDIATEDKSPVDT
Cytochrome P450 1A2 (Homo sapiens), sequence (P05177 whole entry, looked up): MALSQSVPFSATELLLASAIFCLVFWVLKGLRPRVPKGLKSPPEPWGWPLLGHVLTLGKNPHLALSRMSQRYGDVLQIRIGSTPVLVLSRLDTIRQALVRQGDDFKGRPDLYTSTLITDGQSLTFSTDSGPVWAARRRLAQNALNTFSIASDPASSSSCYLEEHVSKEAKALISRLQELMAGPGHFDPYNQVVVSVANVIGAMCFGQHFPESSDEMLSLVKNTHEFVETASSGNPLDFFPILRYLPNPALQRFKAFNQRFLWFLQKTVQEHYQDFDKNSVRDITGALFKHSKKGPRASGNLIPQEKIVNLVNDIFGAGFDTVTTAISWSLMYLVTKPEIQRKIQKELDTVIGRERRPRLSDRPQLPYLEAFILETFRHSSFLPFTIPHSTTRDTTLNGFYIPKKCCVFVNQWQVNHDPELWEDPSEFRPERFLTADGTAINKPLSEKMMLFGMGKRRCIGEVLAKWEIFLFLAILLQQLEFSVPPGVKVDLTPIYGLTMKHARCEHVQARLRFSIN
Cytochrome P450 2C19 (Homo sapiens), sequence (P33261 whole entry, looked up): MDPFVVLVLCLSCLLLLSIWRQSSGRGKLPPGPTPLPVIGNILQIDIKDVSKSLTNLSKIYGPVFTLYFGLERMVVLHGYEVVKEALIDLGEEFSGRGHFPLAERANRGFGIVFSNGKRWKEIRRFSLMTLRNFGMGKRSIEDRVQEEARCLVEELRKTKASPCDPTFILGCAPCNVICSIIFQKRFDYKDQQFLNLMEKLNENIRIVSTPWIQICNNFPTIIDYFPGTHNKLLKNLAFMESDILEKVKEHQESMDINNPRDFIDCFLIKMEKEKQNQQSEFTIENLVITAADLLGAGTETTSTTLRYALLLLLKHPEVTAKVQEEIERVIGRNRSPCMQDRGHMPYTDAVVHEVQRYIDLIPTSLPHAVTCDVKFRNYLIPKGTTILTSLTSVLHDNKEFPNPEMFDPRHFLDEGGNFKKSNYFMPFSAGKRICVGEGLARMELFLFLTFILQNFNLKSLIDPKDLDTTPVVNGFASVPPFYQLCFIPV
Cytochrome P450 2C9 (Homo sapiens), sequence (P11712 whole entry, looked up): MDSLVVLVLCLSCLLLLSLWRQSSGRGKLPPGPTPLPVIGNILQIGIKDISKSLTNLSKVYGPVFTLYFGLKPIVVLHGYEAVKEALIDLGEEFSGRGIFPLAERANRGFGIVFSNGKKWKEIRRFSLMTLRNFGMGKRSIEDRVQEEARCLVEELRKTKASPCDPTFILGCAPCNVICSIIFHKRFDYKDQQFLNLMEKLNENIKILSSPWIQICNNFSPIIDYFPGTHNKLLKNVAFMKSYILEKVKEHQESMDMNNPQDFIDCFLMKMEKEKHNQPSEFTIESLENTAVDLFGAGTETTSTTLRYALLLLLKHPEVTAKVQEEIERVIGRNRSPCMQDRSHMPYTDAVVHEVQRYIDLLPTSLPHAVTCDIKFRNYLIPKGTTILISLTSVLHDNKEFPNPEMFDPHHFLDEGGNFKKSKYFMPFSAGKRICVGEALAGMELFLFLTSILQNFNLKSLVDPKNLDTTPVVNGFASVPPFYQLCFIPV

Consider `COC(=O)[C@H]1C[C@@H]1[C@H](NC(=O)c1cc(C)on1)c1ccccc1`, for which the Potency in experiment [1] is 15.8 µM (active). The Potency result in experiment [2], in experiment [3] and in experiment [4] was “inactive” each time.

`COCC1C2CC[C@H]3C(OCc4ccc(F)cc4C(F)(F)F)OC[C@]4(C)[C@H]3C2=C(CN4C(=O)OC(C)(C)C)[C@H](C)C1COC` (stereo partly drawn): in experiment [1], the Potency was 31.6 µM (active). Further, the Potency result in experiment [2], in experiment [3] and in experiment [4] was “inactive” each time.

Take `CCC/C=C(\CCC)C(NC(=O)c1ccc(C(F)(F)F)cc1)c1ccc(C(F)(F)F)cc1` (stereo not drawn): the Potency entry in experiment [1], in experiment [2], in experiment [3] and in experiment [4] was “inactive” in each case.

As for `C#CCCCC(=S)Nc1ccccc1`, the Potency in experiment [1] is 12.6 µM (active). Besides, the Potency entry in experiment [2], in experiment [3] and in experiment [4] was “inactive” throughout.

With `CCCC/C=C/C(NC(=O)c1ccco1)c1ccccc1` (stereo not drawn), the Potency in experiment [1] was 5.01 µM (active). In addition, the Potency result in experiment [2], in experiment [3] and in experiment [4] was “inactive” each time.

Regarding `COC(=O)[C@@H]1C[C@H]1[C@@H](NC(=O)c1cc(C)nn1C)c1ccccc1`, the Potency in experiment [1] was 15.8 µM (active). Further, the Potency result in experiment [2], in experiment [3] and in experiment [4] was “inactive” throughout.

Consider `C[C@@]1(C(NC(=O)Cc2ccccc2)c2ccc(-c3ccccc3)cc2)C[C@H]1C1CCCCC1` (stereo partly drawn), for which the Potency entry in experiment [1], in experiment [2], in experiment [3] and in experiment [4] was “inactive” each time.

For `CCCC1(C(=O)OC)C=C2C(=C(C)C(=O)C2C)CN1` (stereo not drawn), the Potency entry in experiment [1], in experiment [2], in experiment [3] and in experiment [4] was “inactive” in each case.

On to `Cc1c2c(nc3ccccc13)-c1cccc(=O)n1C2`, for which the Potency in experiment [1] is 0.1 µM (active). Also, the Potency result in experiment [2], in experiment [3] and in experiment [4] was “inactive” throughout.

Turning to `OC1c2ccccc2-c2nc3ccccc3cc21` (stereo not drawn), the results for the Potency in experiment [1] and in experiment [5] were 0.126 µM (active) and 20 µM (active), respectively. Also, the Potency result in experiment [2], in experiment [3] and in experiment [4] was “inactive” throughout.

`COC(=O)[C@@]1(Cc2ccc(F)cc2)[C@H]2c3cc(C(=O)N4CCCC4)n(CCc4ccc(O)c(O)c4)c3C[C@H]2CN1C(=O)c1ccccc1`: the Potency in experiment [1] is 20 µM (active); in experiment [6], 3.16 µM (active); in experiment [7] it was 2.51 µM (active). For the same molecule, the Potency entry in experiment [2] and in experiment [4] was “inactive” throughout.

On to `CCCC[C@@H]1C[C@H]1C(NC(=O)c1ccco1)c1ccc(C(=O)OC)cc1` (stereo partly drawn), for which the figures for the Potency in experiment [1] and in experiment [6] were 3.98 µM (active) and 0.794 µM (active), respectively. In addition, the Potency result in experiment [2] and in experiment [4] was “inactive” throughout.

`COC(=O)[C@@H]1C[C@H]1[C@@H](NC(=O)c1cccnc1)c1ccccc1`: in experiment [1], the Potency was 12.6 µM (active). The Potency result in experiment [2], in experiment [3] and in experiment [4] was “inactive” throughout.

As to `COc1ccc2nc3c(cc2c1)Cc1ccccc1-3`, the Potency in experiment [1] was 0.251 µM (active); in experiment [6], 6.31 µM (active); in experiment [7], 6.31 µM (active); in experiment [5] it was 6.31 µM (active); in experiment [8], 2.51 µM (active). The Potency entry in experiment [2] and in experiment [4] was “inactive” each time.

Turning to `CCC/C=C(\CCC)C(NS(=O)(=O)c1cccc2cccnc12)c1ccc(C(=O)OC)cc1` (stereo not drawn), the Potency in experiment [1] is 6.31 µM (active); in experiment [6], 1.58 µM (active); in experiment [7], 5.01 µM (active); in experiment [8], 3.16 µM (active). The Potency entry in experiment [2] and in experiment [4] was “inactive” in each case.

`C[C@@H](C(=O)Nc1ccc2ccccc2c1)[C@H]1C[C@]1(C)[C@H](NC(=O)c1cnccn1)c1ccccc1`: the Potency in experiment [1] is 25.1 µM (active); in experiment [6], 5.01 µM (active); in experiment [7], 0.631 µM (active). Further, the Potency entry in experiment [2] and in experiment [4] was “inactive” in each case.

Regarding `CC1=C(C(=O)OCc2ccccc2)C(c2ccc([N+](=O)[O-])cc2)NC(=O)N1CCCCCC(=O)O` (stereo not drawn), the Potency in experiment [1] was 15.8 µM (active). The Potency entry in experiment [2], in experiment [3] and in experiment [4] was “inactive” each time.

Regarding `C[C@@H](C(=O)NCc1ccc(S(C)(=O)=O)cc1)[C@@H]1C[C@@]1(C)[C@@H](NC(=O)OCc1ccccc1)c1ccccc1`, the Potency was 15.8 µM (active) in experiment [1] and 1.26 µM (active) in experiment [8]. For the same molecule, the Potency entry in experiment [2], in experiment [3] and in experiment [4] was “inactive” throughout.

Consider `C=C1C(=O)C=C2CN(C(=O)c3ccccc3)[C@@](Cc3ccc(F)cc3)(C(=O)OC)[C@@H]12`, for which the Potency is 15.8 µM (active) in experiment [1], 3.98 µM (active) in experiment [6], 7.94 µM (active) in experiment [7] and 5.01 µM (active) in experiment [8]. The Potency result in experiment [2] and in experiment [4] was “inactive” each time.

In the case of `CCC/C=C(\CCC)C(NS(=O)(=O)c1cccc2cccnc12)c1ccc(-c2ccccc2)cc1` (stereo not drawn), the Potency in experiment [1] was 0.794 µM (active); in experiment [6] it was 2 µM (active); in experiment [7] it was 3.16 µM (active). In addition, the Potency result in experiment [2] and in experiment [4] was “inactive” throughout.

With `O=C(NCCc1c[nH]c2ccccc12)[C@@H]1C[C@H]1[C@@H](NP(=O)(c1ccccc1)c1ccccc1)c1ccccc1`, the Potency in experiment [1] is 15.8 µM (active); in experiment [6], 0.251 µM (active); in experiment [7] it was 1.26 µM (active); in experiment [8], 6.31 µM (active). In addition, the Potency entry in experiment [2] and in experiment [4] was “inactive” each time.

As to `CCC[C@@H]1C[C@@]1(CCC)C(NC(=O)c1ccco1)c1ccc(Cl)cc1` (stereo partly drawn), the figures for the Potency in experiment [1], in experiment [5] and in experiment [8] were 25.1 µM (active), 3.98 µM (active) and 3.16 µM (active), respectively. Moreover, the Potency entry in experiment [2], in experiment [3] and in experiment [4] was “inactive” each time.

For `CCCC[C@@H]1C[C@H]1C(NC(=O)c1cccs1)c1ccc(-c2ccccc2)cc1` (stereo partly drawn), the Potency is 2 µM (active) in experiment [1] and 1.58 µM (active) in experiment [6]. Besides, the Potency entry in experiment [2] and in experiment [4] was “inactive” in each case.

Regarding `CCCCCC1=C2CNC(Cc3ccccc3)(C(=O)OC)C=C2C(C)C1=O` (stereo not drawn), the Potency in experiment [1] was 15.8 µM (active); in experiment [8], 6.31 µM (active). Further, the Potency entry in experiment [2], in experiment [3] and in experiment [4] was “inactive” each time.

These data come from PubChem BioAssay (NCATS).
